Test results taken from PubChem BioAssay AID652115 (Broad Institute, 2013).
The campaign covered roughly 330,000 compounds. About 3,800 (1.2%) were called active. Rule as the data show it: active = inhibition above about 15%; inconclusive = no clear call, values can overlap the other calls; inactive = below that. Many of the other results were omitted from the sample, so actives are more common in it than they were.

The compounds below were run against NAD-dependent protein deacylase sirtuin-5, mitochondrial (Homo sapiens) (UniProt Q9NXA8) (assay: blockers of sirtuin-5 deacylase activity – biochemical, fluorescence imaging, single point, set 5, primary screen (AID 652115)). Conditions: Purified SirT5, succinyl-peptide AMC, trypsin-coupled fluorescence; at 15 µM; hits give high values.
Chain of NAD-dependent protein deacylase sirtuin-5, mitochondrial (Homo sapiens) (Q9NXA8 whole entry, looked up): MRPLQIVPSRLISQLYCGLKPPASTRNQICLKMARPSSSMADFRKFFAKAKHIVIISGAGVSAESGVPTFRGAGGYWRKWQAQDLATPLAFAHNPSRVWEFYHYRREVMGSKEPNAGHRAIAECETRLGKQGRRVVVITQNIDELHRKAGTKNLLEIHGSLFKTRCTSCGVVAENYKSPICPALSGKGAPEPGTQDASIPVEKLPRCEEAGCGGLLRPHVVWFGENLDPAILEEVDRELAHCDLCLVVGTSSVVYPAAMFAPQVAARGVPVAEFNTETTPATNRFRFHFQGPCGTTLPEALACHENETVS

inhibition, active:
CO[C@H]1CN(C)C(=O)c2ccc(NC(=O)c3ccno3)cc2OC[C@@H](C)N(S(C)(=O)=O)C[C@H]1C 17%, CS(=O)(=O)Nc1ccc2c(c1)[C@H]1C[C@@H](CC(=O)NCCc3ccccc3)O[C@@H](CO)[C@H]1O2 21.9%, CCc1nnc(NS(=O)(=O)c2ccc(NC(=S)NC(=O)c3cccs3)cc2)s1 19.1%, CC(=O)N(C)C[C@H]1Oc2ncc(-c3cccc(F)c3)cc2C(=O)N([C@@H](C)CO)C[C@H]1C 25.3%, COCCCNC(=S)N(Cc1ccccc1)Cc1ccc(F)cc1 15.1%, Cc1ccc(SCCC(=O)NC(C(C)C)C(C)C)cc1 15.4%, C=CCC[C@H](Cc1ccc(F)cc1)C(=O)OC[C@H](C)NC(=O)[C@H](CC=C)CC(=O)N(CCO)Cc1ccccc1 16.9%, COC(=O)COc1cccc2c(=O)n(CC(=O)NCCc3ccc(OC)c(OC)c3)ccc12 15.1%

inhibition, inactive:
c1ccc(CCc2ccccn2)cc1 9.65%, COc1cccc(-c2cnc3c(c2)C(=O)N([C@H](C)CO)C[C@H](C)[C@@H](CN(C)Cc2ccc(C(=O)O)cc2)O3)c1 -2.74%, COCC#Cc1cnc2c(c1)C(=O)N([C@H](C)CO)C[C@H](C)[C@H](CN(C)C(=O)CCN1CCCCC1)O2 9.41%, C[C@@H]1CN([C@@H](C)CO)C(=O)Cc2cc(NC(=O)CCCN(C)C)ccc2O[C@@H]1CN(C)Cc1ccc(-c2ccccc2)cc1 -0.666%, CS(=O)(=O)c1ccc2nc(NC(=O)c3ccc(Cl)nc3)sc2c1 2.94%, O=C1CN(Cc2ccc(F)cc2)C[C@H]2[C@@H](c3ccc(Br)cc3)[C@H](CO)N12 2.52%, CCCCN(C(=O)c1ccc(S(=O)(=O)N2CCOCC2)cc1)C1CCS(=O)(=O)C1 (centres undefined) 2.17%, C[C@@H]1CCCCO[C@@H](CN(C)Cc2ccc(Cl)c(Cl)c2)[C@H](C)CN([C@@H](C)CO)C(=O)c2cc(NS(C)(=O)=O)ccc2O1 11.8%, CC(C)NC(=O)N(C)C[C@@H]1Oc2c(NC(=O)c3cnccn3)cccc2C(=O)N([C@@H](C)CO)C[C@@H]1C -2.42%, Cn1cnnc1SCC(=O)NNC(=O)COc1ccc(Br)cc1 -1.96%, CN(C)CC(=O)N1[C@@H](C#N)[C@@H](c2ccccc2-c2ccccc2F)[C@@H]1CO -0.215%, COCC#Cc1ccc2c(c1)O[C@H](CN(C)C(=O)CN(C)C)[C@@H](C)CN([C@H](C)CO)S2(=O)=O 1.54%, CCC(=O)N(C)C[C@@H]1Oc2ncc(C#CCC3CCCC3)cc2C(=O)N([C@@H](C)CO)C[C@H]1C 2.53%, C/C=C/c1ccc([C@H]2[C@@H](CO)N(C(=O)C3CC3)[C@@H]2CNC(=O)NC(C)C)cc1 -3.13%, N#Cc1c(N2CCCCC2)nc(N)c2c(N)nc(SCC(=O)O)cc12 7.29%, CCCN(C)C[C@H]1Oc2ncc(C#CCOC)cc2C(=O)N([C@@H](C)CO)C[C@H]1C 0.664%, CC1COc2ccccc2N1C(=O)c1cccnc1Cl (centres undefined) -1.34%, COc1cccc(CNc2nc(NCc3cccs3)nc3ccsc23)c1 -1.12%, CC(C)(C)OC(=O)N[C@H](C(=O)OC(C)(C)C)c1ccc(Br)cc1 0.762%, CCCNC(=O)N1[C@H](CO)[C@@H]2c3ccccc3N(C(=O)C3CC3)C[C@@H]21 1.05%, COCC(=O)Nc1ccc2c(c1)OC[C@@H](C)N(Cc1ccccn1)C[C@H](C)[C@@H](OC)CN(C)C2=O -1.91%, Cc1ccc(S(=O)(=O)NC[C@H]2CC[C@@H]3[C@@H](CN3Cc3ccccc3C(=O)O)O2)cc1 -3.22%, O=C(C1CC1)N1CC(=O)N2[C@H](CO)[C@@H](c3ccc(-c4ccccc4F)cc3)[C@@H]2C1 -3.61%, CCNC(=O)[C@H]1[C@H](CO)[C@H]2Cn3c(ccc(-c4cccc(OC)c4)c3=O)[C@H]2N1Cc1nccs1 -15.5%
